Results published in ChEMBL document CHEMBL1961873, “Compounds: GSK PKIS; Assays: Nanosyn kinase panel” (2012).

These compounds were tested against PAS domain-containing serine/threonine-protein kinase (Homo sapiens) (UniProt Q96RG2). Details: at 1 µM.
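Note: reported value is the mean percent inhibition of PASK.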

Sequence of PAS domain-containing serine/threonine-protein kinase (Homo sapiens) (Q96RG2 whole entry, the tested form may be a part): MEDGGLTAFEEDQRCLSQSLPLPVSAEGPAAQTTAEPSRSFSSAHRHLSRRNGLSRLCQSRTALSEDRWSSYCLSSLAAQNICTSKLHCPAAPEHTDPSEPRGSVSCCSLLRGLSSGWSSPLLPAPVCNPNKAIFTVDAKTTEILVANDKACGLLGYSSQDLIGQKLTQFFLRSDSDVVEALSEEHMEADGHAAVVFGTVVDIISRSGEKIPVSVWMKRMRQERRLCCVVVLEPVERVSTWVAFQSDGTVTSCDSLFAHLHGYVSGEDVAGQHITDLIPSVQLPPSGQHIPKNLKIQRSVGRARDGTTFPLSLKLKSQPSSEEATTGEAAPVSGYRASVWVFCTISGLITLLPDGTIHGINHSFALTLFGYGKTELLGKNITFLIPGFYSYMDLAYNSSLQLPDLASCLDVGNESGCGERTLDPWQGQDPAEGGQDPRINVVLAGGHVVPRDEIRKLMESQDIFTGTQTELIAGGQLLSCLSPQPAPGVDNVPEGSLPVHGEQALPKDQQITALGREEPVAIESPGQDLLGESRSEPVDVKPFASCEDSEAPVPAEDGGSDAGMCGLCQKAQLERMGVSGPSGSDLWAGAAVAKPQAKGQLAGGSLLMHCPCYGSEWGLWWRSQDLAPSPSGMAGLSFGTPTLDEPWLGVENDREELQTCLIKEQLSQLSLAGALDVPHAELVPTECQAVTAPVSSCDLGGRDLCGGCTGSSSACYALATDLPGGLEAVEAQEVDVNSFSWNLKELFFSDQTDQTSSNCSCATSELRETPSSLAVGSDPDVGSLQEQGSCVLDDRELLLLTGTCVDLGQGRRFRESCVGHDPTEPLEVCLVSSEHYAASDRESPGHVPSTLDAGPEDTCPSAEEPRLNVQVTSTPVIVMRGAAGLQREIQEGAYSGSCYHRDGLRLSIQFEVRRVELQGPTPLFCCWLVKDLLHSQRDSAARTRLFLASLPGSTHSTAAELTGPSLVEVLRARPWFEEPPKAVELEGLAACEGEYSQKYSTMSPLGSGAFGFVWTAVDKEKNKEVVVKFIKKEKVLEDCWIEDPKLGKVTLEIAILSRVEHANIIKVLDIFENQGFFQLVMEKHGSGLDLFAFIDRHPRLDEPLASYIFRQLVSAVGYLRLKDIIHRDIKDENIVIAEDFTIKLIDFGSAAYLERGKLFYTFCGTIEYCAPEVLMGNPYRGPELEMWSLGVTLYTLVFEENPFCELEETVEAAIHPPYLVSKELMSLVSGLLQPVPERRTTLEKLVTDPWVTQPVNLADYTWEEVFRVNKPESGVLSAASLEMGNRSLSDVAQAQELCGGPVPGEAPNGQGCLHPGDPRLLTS

Structure (SMILES) | inhibition [%]
COc1cc(C=NNc2ncnc3c2cnn3Cc2ccccc2)ccc1O | 0.37
CCn1c(-c2nonc2N)nc2c(C#CCN)ncc(OCCCN)c21 | 16.9
CCn1c(-c2nonc2N)nc2c(C#CC(C)(C)O)nc(O[C@@H](CN)c3ccccc3)cc21 | 15.9
NS(=O)(=O)c1ccc(N/C=C2\C(=O)Nc3ccc4ncsc4c32)cc1 | 0.4
NC(=O)c1sc(-n2cnc3cc(C(F)(F)F)ccc32)cc1OCc1ccccc1Br | 0.96
Cc1cc(-c2ccco2)cc(C)c1/C=C/c1cncc(-c2nn[nH]n2)c1 | 1.25
Nc1nonc1-c1nc2cnccc2n1C1CCCCC1 | 12.9
COc1cccc(-n2ncc3c(N/N=C/c4ccncc4)ncnc32)c1 | 0.25
COc1cc2c(cc1Nc1nc(Nc3ccsc3C(N)=O)c3cc[nH]c3n1)N(C(=O)CN(C)C)CCC2 | 1.03
CCn1c(-c2nonc2N)nc2c(C#CC(C)(C)O)ncc(OC[C@@H]3CCCN3)c21 | 7.61
CCn1c(-c2nonc2N)nc2c(C#CC(C)(C)O)ncc(OCC3CCNCC3)c21 | 12.8
COc1cccc(COc2cc(-n3cnc4ccccc43)sc2C(N)=O)c1 | 1.08
Fc1ccc(-c2ncn(C3CCNCC3)c2-c2ccnc(Oc3ccccc3)n2)cc1 | -1
NS(=O)(=O)c1ccc(-c2ccc3c(NC(=O)C4CC4)n[nH]c3c2)cc1 | -1.27
